Hits are enriched below; roughly 1.7% of the tested compounds scored in any of these assays.
Fam108B inh: mouse Fam108B serine hydrolase inhibitors, primary screen, counter-screen for RBBP9 inhibitor project, biochemical, fluorescence polarization | inhibition, % at 9.51 µM | recombinant Fam108B, FP-Rh probe fluorescence polarization | hit rate 0.33% among 300,000;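 active = inhibition above the screen mean inhibition plus 3 SD, computed separately per campaign, cut at about 18% in these data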;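 note: inhibitors lower polarization as less probe binds the enzyme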
PME-1 primary: PME-1 inhibitors via competitive probe labeling, primary screen, biochemical, fluorescence polarization, FP-Rh probe, HTS; Protein phosphatase methylesterase 1 (Homo sapiens), Q9Y570; recombinant PME-1; inhibition, % at 5.9 µM; hit rate 0.53% among 320,000;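 active = inhibition above the campaign mean of all compounds plus 3 SD, cut at about 26% in these data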;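 note: competitive labeling of PME-1 active site by serine hydrolase directed probe; 0% = PME-1 with DMSO and 100% = wells lacking PME-1 enzyme; inhibitors block probe labeling so polarization falls and inhibition rises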
GSTO1 inh: inhibitors of recombinant GSTO1, primary screen, counter-screen for RBBP9 inhibitor project, biochemical, fluorescence polarization; Glutathione S-transferase omega-1 (Homo sapiens), P78417; activity-based probe fluorescence polarization; inhibition, % at 5.96 µM; hit rate 1.1% among 300,000; AID 1974, 2009;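 active = inhibition above the campaign mean inhibition plus 3 SD, cut at about 35% in these data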;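 note: 0% = GSTO1-1 with DMSO and 100% = wells lacking GSTO1-1 enzyme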
PAD4 FP inh: human PAD4 inhibitors, primary screen, biochemical, fluorescence polarization, 1536-well format. hit rate 0.41% among 330,000. inhibition, % at 6.36 µM. recombinant PAD4, RCA probe fluorescence polarization;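 active = percent inhibition above a cutoff equal to the mean of all tested compounds plus 3 SD, cut at about 15% in these data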;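 note: 0% = PAD4 with RCA probe and DMSO and 100% = probe without PAD4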
Target sequence (Q9UM07 whole entry, looked up): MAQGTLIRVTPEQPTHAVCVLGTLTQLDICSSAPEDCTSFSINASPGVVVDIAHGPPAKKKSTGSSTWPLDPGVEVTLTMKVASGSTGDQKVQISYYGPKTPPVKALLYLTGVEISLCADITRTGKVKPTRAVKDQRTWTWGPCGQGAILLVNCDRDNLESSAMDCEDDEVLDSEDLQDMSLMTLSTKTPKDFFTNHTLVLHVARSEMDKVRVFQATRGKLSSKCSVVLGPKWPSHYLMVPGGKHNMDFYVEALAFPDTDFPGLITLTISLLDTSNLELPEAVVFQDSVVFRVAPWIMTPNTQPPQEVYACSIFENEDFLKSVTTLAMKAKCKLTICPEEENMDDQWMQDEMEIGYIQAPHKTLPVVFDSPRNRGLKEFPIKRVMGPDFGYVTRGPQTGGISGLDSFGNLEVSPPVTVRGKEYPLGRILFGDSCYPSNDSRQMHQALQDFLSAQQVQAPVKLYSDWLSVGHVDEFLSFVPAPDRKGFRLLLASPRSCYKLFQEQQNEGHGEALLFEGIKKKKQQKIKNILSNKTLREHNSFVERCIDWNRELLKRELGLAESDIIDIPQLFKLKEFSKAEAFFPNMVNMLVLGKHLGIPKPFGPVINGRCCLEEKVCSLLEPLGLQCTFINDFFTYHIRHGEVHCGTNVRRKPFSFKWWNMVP
LYPLA1 counter: LYPLA1 inhibitors, primary screen, counter-screen for PME1 inhibitor project, biochemical, fluorescence polarization, FP-Rh probe ABPP; recombinant LYPLA1; inhibition, % at 5.9 µM; hit rate 0.16% among 320,000; AID 2174, 2009;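 active = inhibition above the mean of all tested compounds plus 3 SD, set per campaign, cut at about 14% in these data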;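 note: inhibitors block serine hydrolase probe labeling of LYPLA1 so polarization falls; 0% = enzyme with DMSO and 100% = wells lacking LYPLA1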
LYPLA2 counter: LYPLA2 inhibitors, primary screen, counter-screen for PME1 inhibitor project, biochemical, fluorescence polarization, FP-Rh probe ABPP | Acyl-protein thioesterase 2 (Homo sapiens), O95372 | recombinant LYPLA2 | inhibition, % at 5.9 µM | hit rate 0.38% among 320,000 | AID 2177, 2009;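 active = inhibition above the screen-wide mean plus 3 SD, limit set per campaign, cut at about 26% in these data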;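 note: 0% = LYPLA2 with DMSO and 100% = wells lacking LYPLA2 enzyme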
GSTO1 confirm: GSTO1 inhibitor hit confirmation, counter-screen for RBBP9 inhibitor project, biochemical, fluorescence polarization, triplicate; hit rate 54% among 2,400; shares compounds with GSTO1 inh; recombinant GSTO1, probe fluorescence polarization; AID 2176, 2009; inhibition, % at 5.96 µM;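 active = inhibition above the primary screen's cutoff, its mean inhibition plus 3 SD, cut at about 35% in these data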;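 note: loss of polarization as inhibitors block binding of rhodamine sulfonate ester activity probe; 0% = GSTO1 with DMSO and 100% = wells lacking GSTO1 enzyme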
* marks the source's active call; other numbers are inactive results; · = no result shown.

SMILES | Fam108B inh | PME-1 primary | GSTO1 inh | PAD4 FP inh | LYPLA1 counter | LYPLA2 counter | GSTO1 confirm
CC(/C=C1\SC(=S)N(NS(=O)(=O)c2ccc(C)cc2)C1=O)=C\c1ccccc1 | 0 | -13 | 48* | -7 | 2 | -4 | 36*
Cc1c(Br)c(O)c(Br)c(O)c1/C=N/n1c(-c2ccccc2)n[nH]c1=S | 3 | -12 | 58* | 1 | -5 | 2 | 35*
O=C(c1ccco1)[C@@H]1[C@@H]2C(=O)N(c3ccc(F)cc3)C(=O)[C@@H]2C2c3ccccc3C=CN21 (some centres undefined) | 8 | 5 | 31 | -13 | -2 | -1 | ·
COC(=O)c1ccc(NC(=O)c2ccc[n+]([O-])c2)cc1 | 0 | 0 | 8 | -2 | 0 | 1 | ·
COc1ccc(NC(=O)CN(C)C(=O)c2cc3c(s2)CCC3)cc1 | -1 | -1 | 59* | -4 | -4 | -1 | 17
COCCN1C(=O)c2ccccc2C(C(=O)Nc2ccc3c(c2)OCCO3)C1c1ccc(F)cc1 (centres undefined) | 1 | 1 | 6 | -3 | 0 | -1 | ·
CC1OC(Nc2cccc3ccccc23)C(O)C(O)C1O (centres undefined) | 10 | -1 | 49* | -17 | -1 | 1 | 8
CCC(=O)N(C1=C(NC)C(=O)c2ccccc2C1=O)C(C)C | 1 | 1 | 50* | -5 | -1 | -1 | 13
O=c1c2ccccc2ncn1Cc1ccc(Cl)c(Cl)c1 | -1 | 0 | 0 | 2 | -2 | 5 | ·
COC(=O)CCC(=O)OC1(C)C(=O)C2=CN(C3CC3)C(c3ccc(OC)cc3)=CC2=C(Br)C1=O (centres undefined) | 3 | 8 | 63* | -7 | 3 | 2 | 24
COc1ccc(-n2nnc3c(=O)n(CC(=O)Nc4cc(C)on4)cnc32)cc1OC | -1 | 2 | -3 | -6 | 1 | 4 | ·
Nc1nnn(CC(=O)N/N=C/c2ccccc2Cl)n1 | 0 | -3 | 5 | 2 | 1 | 3 | ·
CCOC(=O)c1ccc(NC(=O)CSCc2ccco2)cc1 | 2 | -4 | 3 | -1 | -8 | -9 | ·
CC1=NN(c2ccccc2)C(=O)/C1=C/c1cc2cc(C)ccc2nc1N1CCCCC1 | 6 | 15 | 68* | 21* | 1 | 3 | 4
COCCN1C=C2C(=O)C(C)(OC(=O)CCC(=O)OC)C(=O)C(Br)=C2C=C1c1ccc(OC)cc1 (centres undefined) | 3 | 4 | 55* | -6 | -1 | 3 | 61*
COc1ccc(NC(=O)CN(C)CC(=O)Nc2sc3c(c2C#N)CCC3)cc1 | · | 9 | · | -5 | -4 | 4 | ·
O=C(N/N=C/c1ccc(-c2ccccc2[N+](=O)[O-])o1)c1cccnc1 | 4 | 4 | 51* | 5 | 3 | 6 | 7
C#CC(=O)N(c1ccc(OC)c(OC)c1)C(C(=O)NC1CCCC1)c1cccs1 (centres undefined) | -4 | 4 | 48* | 5 | 1 | -1 | 52*
O=c1cc2oc3cc(O)c(O)cc3c(-c3ccccc3[N+](=O)[O-])c-2cc1O | 9 | -3 | 50* | -3 | -4 | -2 | 41*
CCCCNC(=O)c1ccc2nc(-c3ccco3)c(-c3ccco3)nc2c1 | 8 | 3 | 70* | -7 | -12 | -12 | 24
Cc1c(C=O)c(Cl)n(C)c(=O)c1C#N | 5 | 4 | 53* | 27* | 2 | 4 | 84*
CCN(c1ccccc1)c1nc(=O)c2cccnc2s1 | 3 | 2 | 5 | 2 | -4 | -4 | ·
CCC(/C=C1\Sc2ccc(OC)cc2N1CC)=C\c1sc2ccc(OC)cc2[n+]1CCCS(=O)(=O)[O-] | -183 | -329 | -146 | -154 | -179 | -267 | ·
CCCNC(=O)C1CC(c2ccc(C(F)(F)F)cc2)=NO1 (centres undefined) | 5 | -1 | 9 | 4 | -2 | 1 | ·
COc1ccc(/C(C)=N/Nc2cccc(C(=O)O)c2)cc1OC | 2 | 3 | 4 | -3 | 2 | -1 | ·
SMILES | Fam108B inh | PME-1 primary | GSTO1 inh | PAD4 FP inh | LYPLA1 counter | LYPLA2 counter | GSTO1 confirm
Cc1cc(C)nc(N/N=C/C2=C(N3CCOCC3)C(=C\c3ccc(Cl)cc3)/CC2)n1 | 6 | 3 | 3 | -8 | -1 | -7 | ·
COCCNC(=O)C(=O)N/N=C(\C)CC(=O)Nc1ccc(Cl)cc1Cl | -2 | -2 | 71* | -3 | 0 | -2 | 8
CC(=O)NN1C(=O)/C(=C\c2ccccc2)SC1=S | 0 | 0 | 4 | -7 | -1 | 5 | ·
Cc1ccc(NC(=O)NC2CCN(S(=O)(=O)c3ccc(F)cc3)CC2)cc1 | -7 | 2 | 1 | 2 | -2 | 4 | ·
CC1(O)C(=O)C=C2C=C(c3ccsc3)OC=C2C1=O (centres undefined) | 11 | 2 | 46* | 1 | 1 | 10 | 25
CN(C)c1cccc(NC(=O)c2cccc3ccccc23)c1 | -2 | -4 | 38* | -3 | 0 | -9 | 5
CCOC(=O)NC(=O)/C(C#N)=C\Nc1ccc(Cl)cc1Cl | 0 | -4 | -5 | 2 | -1 | -2 | ·
Cc1ccc(NC(=O)NNC(=O)c2cc3ccccc3cc2O)cc1 | -3 | 1 | -6 | -2 | -2 | -3 | ·
OC1CCCC1 | · | 1 | · | 0 | 3 | 2 | ·
CC1CCN(C2=C(NS(=O)(=O)c3ccc(Cl)cc3)C(=O)c3ccccc3C2=O)CC1 | 7 | 6 | 31 | -7 | -2 | 7 | ·
Cc1ccc(NC(=O)NC(=O)CN2CCCC2c2ccc3c(c2)OCCO3)cc1C (centres undefined) | · | -3 | · | 2 | -1 | -2 | ·
Cc1ccc(C(=O)Nc2nnc(CC(=O)N/N=C/c3ccc(O)c(O)c3)s2)cc1 | 18 | 29* | 38* | -12 | -15 | -7 | 31
O=C(CSc1ncc(-c2ccccc2)n1C1CCCC1)N1CCc2ccccc21 | 1 | -5 | 39* | -3 | -2 | 0 | 22
Cc1nn(Cc2ccc(Cl)cc2Cl)c(C)c1NC(=O)c1nn(C)cc1Cl | 5 | 1 | 5 | -4 | 2 | 2 | ·
CCN(CC)S(=O)(=O)c1ccc(NS(=O)(=O)c2ccc3oc(=O)[nH]c3c2)cc1 | -2 | -2 | 44* | 3 | -1 | -3 | 58*
COCc1nc2ccccc2n1CCc1ccccc1 | -3 | -3 | 40* | -3 | 3 | -5 | 5
CCC12OC(=N)C(C#N)(C1C)C(C#N)(C#N)C(c1ccccc1)O2 (centres undefined) | 0 | -1 | 0 | 3 | -2 | 1 | ·

Source: PubChem BioAssay (The Scripps Research Institute Molecular Screening Center)
